Outcome and AC50 data for 24 compounds are collected here from PubChem BioAssay (EPA / NIEHS).

In assay [1] the target is Transcription factor E2F1 (Homo sapiens) (UniProt Q01094). The experiment in a line: ATG_E2F_CIS: Attagene CIS-FACTORIAL HepG2 Assay for human E2F Transcription Factor 1 (AID 2282935). To be noted: HepG2 Attagene cis-reporter, E2F reporter RNA transcripts; actives raise or lower the signal. In a few lines: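 Total RNA from 24 h-treated, reporter-transfected HepG2 cells undergoes DNase I treatment, oligo(dT) reverse transcription, PCR and 6-FAM primer extension before capillary electrophoresis.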

Assay [2] in a line: ATG_E_Box_CIS: Attagene CIS-FACTORIAL HepG2 Assay for human Enhancer Box (E-box) (AID 2282936). To be noted: HepG2 E-box cis-reporter transcription, actives raise or lower the signal. In a few lines:
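DMSO served as negative control and baseline for bidirectional fitting. Human hepatoma HepG2 cells, transiently transfected with cis-reporter constructs, were dosed 24 h; reporter mRNA read by RT-PCR and capillary electrophoresis.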

Assay [3] is described as follows: ATG_M_61_CIS: Attagene CIS-FACTORIAL HepG2 Assay for M61 Transcription Factor (Internal Marker) (AID 2282937). To be noted: HepG2 Attagene CIS-FACTORIAL M61 internal marker reporter; actives raise or lower the signal. In a few lines:
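This endpoint serves as an internal background control within a multiplexed HepG2 cis-reporter panel. Cells are exposed for 24 h; reporter mRNA is amplified, fluorescently labelled and sized by capillary electrophoresis, with DMSO as negative control.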

Assay [4] is described as follows: ATG_EGR_CIS: Attagene CIS-FACTORIAL HepG2 Assay for human Early Growth Response 1 (EGR1) (AID 2282938). Conditions: HepG2 Attagene CIS-FACTORIAL EGR reporter mRNA; actives raise or lower the signal. The essentials:
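HepG2, transient MRTU transfection (cis promoters), 24 h compound. RNA → RT (oligo-dT) → PCR → 6-FAM labelling → HpaI cut → CE fluorescence. Bidirectional fit, DMSO baseline.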

Assay [5] can be described thus: ATG_M_19_CIS: Attagene CIS-FACTORIAL HepG2 Assay for M19 Transcription Factor (Internal Marker) (AID 2282939). Conditions: HepG2 Attagene CIS-FACTORIAL M19 internal marker reporter; actives raise or lower the signal. In a few lines: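 Readout: fluorescent reporter-transcript fragments by capillary electrophoresis after RT-PCR. Human HepG2 liver cells carried transfected MRTU constructs reporting endogenous transcription-factor activity; exposure 24 h. Gain or loss of signal fitted relative to DMSO.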

The nature of assay [6]: ATG_ERE_CIS: Attagene CIS-FACTORIAL HepG2 Assay for Estrogen Response Element (ERE) (AID 2282940). Conditions: HepG2 ERE cis-reporter, Attagene RNA transcript; actives raise or lower the signal. The essentials:
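Readout: reporter mRNA induction by RT-PCR, FAM-labelled primer extension, HpaI digestion and capillary electrophoresis, 24 h after dosing transfected HepG2 cells. Endogenous transcription factors act on cis-element-regulated reporters. Gain or loss fitted against DMSO.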

A short description of assay [7]: ATG_Ets_CIS: Attagene CIS-FACTORIAL HepG2 Assay for human Erythroblast Transformation Specific (ETS) (AID 2282941). Conditions: HepG2 ETS cis-reporter transcription, actives raise or lower the signal. In a few lines:
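HepG2 cells transfected with multiple cis-regulated reporter units measuring endogenous ETS-driven transcription, 24 h after dosing. Reporter mRNA quantified by RT-PCR with capillary electrophoresis; bidirectional fit relative to DMSO.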

Assay [8] addresses Hepatocyte nuclear factor 3-beta (Homo sapiens) (UniProt Q9Y261). Kind of assay: ATG_FoxA2_CIS: Attagene CIS-FACTORIAL HepG2 Assay for human Forkhead box A2 (FOXA2) (AID 2282942). To be noted: HepG2 cis-reporter transcription factor activity, 24 h; actives raise or lower the signal. In a few lines:
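Cells: HepG2, transient multiplex reporter transfection. Exposure 24 h. Detection: reporter-specific RT-PCR, fluorescent labelling, restriction digest, capillary electrophoresis. Analysis: bidirectional curve fit, DMSO as negative control.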

Assay [9] is described as follows: ATG_FoxO_CIS: Attagene CIS-FACTORIAL HepG2 Assay for human Forkhead box O (FoxO) (AID 2282943). Conditions: HepG2 Attagene cis-reporter, FoxO element, mRNA; actives raise or lower the signal. In a few lines:
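Human hepatoma HepG2 cells carry transiently introduced reporter transcription units controlled by cis promoter elements. Chemical treatment lasted 24 h, and mRNA signal was compared with DMSO.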

The nature of assay [10]: ATG_GATA_CIS: Attagene CIS-FACTORIAL HepG2 Assay for human GATA Binding Protein (AID 2282944). Conditions: HepG2 GATA cis-element reporter, Attagene multiplex mRNA; actives raise or lower the signal. In a few lines: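 Read-out: fluorescent reporter mRNA fragments resolved by capillary electrophoresis after RT-PCR. Human liver HepG2 cells carried transiently transfected cis-regulated reporter constructs; chemicals incubated 24 h; gain or loss of signal fitted relative to DMSO.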

“And” between values parts separate entries of the source, which are not always exact repeats. Equal entries are not always repeated. Some compounds were tested as several samples or in several runs, with calls that do not always agree. The source made the active and inactive calls. The calls were made as follows: active = hit-call score of the fitted dose curve at least 0.9, where 1 is the maximum; inactive = score below 0.9.

Hepatocyte nuclear factor 3-beta (Homo sapiens), sequence (Q9Y261 whole entry, looked up): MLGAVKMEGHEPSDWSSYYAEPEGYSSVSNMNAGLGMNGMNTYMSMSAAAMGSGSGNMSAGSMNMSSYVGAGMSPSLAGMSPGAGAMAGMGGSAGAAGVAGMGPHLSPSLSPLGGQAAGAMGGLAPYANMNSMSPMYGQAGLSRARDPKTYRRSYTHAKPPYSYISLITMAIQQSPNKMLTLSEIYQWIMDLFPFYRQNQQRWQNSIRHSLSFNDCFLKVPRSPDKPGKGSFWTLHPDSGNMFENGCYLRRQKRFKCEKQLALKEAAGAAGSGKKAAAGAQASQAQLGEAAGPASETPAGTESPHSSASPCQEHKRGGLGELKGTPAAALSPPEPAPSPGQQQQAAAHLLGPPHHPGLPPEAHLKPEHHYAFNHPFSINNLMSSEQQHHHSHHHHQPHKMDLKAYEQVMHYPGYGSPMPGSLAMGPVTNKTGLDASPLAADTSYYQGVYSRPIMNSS
Transcription factor E2F1 (Homo sapiens), sequence (Q01094 whole entry, looked up): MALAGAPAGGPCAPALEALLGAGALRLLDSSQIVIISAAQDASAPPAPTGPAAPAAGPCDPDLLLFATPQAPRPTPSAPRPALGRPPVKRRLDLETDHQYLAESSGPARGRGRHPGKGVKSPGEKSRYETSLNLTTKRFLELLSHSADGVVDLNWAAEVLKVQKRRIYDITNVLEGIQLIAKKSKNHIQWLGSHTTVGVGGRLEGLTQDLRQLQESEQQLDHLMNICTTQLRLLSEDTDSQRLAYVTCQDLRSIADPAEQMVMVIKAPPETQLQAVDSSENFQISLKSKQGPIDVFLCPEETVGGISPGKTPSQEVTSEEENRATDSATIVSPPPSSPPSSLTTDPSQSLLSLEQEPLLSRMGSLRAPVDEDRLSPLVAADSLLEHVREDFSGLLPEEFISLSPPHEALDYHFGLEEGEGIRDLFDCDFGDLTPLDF

In the case of `CCNC(=S)NCC`, the call in assay [1], in assay [2], in [3], in [4], in assay [5] and in assay [6] was inactive. Besides, the compound was called inactive in [7], in [8], in assay [9] and in [10].

A word on the AC50: it is the midpoint of the concentration-response curve, whichever way the signal moves. Consider `O=Cc1ccccc1O`, for which the outcome in assay [1], in assay [2], in [3], in [4], in [5] and in assay [7] was inactive. Also, the outcome in [8] and in [9] was inactive. Moreover, the AC50 in assay [6] was 25.2 µM (active).

`CC(=O)c1ccc(C)cc1`: the compound was classed as inactive in assay [1], in assay [2], in assay [3], in assay [4], in assay [5] and in assay [6]. For the same compound, the outcome in assay [7], in assay [8], in assay [9] and in [10] was inactive.

Consider `CCCCCCCCCCOC(=O)c1ccccc1C(=O)OCCCCCCCC`, for which the compound was classed as inactive in assay [1], in [2], in [3], in assay [4], in [5] and in assay [6]. The outcome in assay [7], in [8], in assay [9] and in assay [10] was inactive.

In the case of `C=C1CC[C@H]2O[C@]2(C)CC[C@@H]2[C@@H]1CC2(C)C`, the result in assay [1], in assay [2], in assay [3], in assay [4], in assay [5] and in assay [6] was inactive. In addition, the compound was called inactive in [7], in [8], in assay [9] and in [10].

Regarding `C=CCOC(=O)/C=C\C(=O)OCC=C`, the result in [1], in assay [2], in assay [3], in assay [5], in [6] and in assay [8] was inactive. The AC50 in assay [4] is 34.3 µM (active); in [7] it was 13.2 µM (active); in assay [9] it was 101 µM (active).

`C#C[C@]1(O)CC[C@H]2[C@@H]3CCc4cc(O)ccc4[C@H]3CC[C@@]21C`: the AC50 was 60.4 µM (active) in [1]; 41.2 µM (active) and 29.9 µM (active) in assay [2]; 180 µM (active) and 72.5 µM (active) and 50.9 µM (active) in assay [9]; 139 µM (active) and 142 µM (active) in assay [10]. For the same compound, the compound was called inactive in assay [1], in assay [2], in assay [3], in assay [4], in assay [8] and in assay [9]. Further, in assay [10], the compound was classed as inactive.

`O=C1CCC(=O)N1`: the result in [1], in assay [2], in assay [3], in [4], in [5] and in assay [6] was inactive. The result in assay [7], in assay [8] and in assay [9] was inactive.

Consider `CC1=CC(C)C(C=O)C(C)C1` (stereo not drawn) (tested in a mixture with another compound), for which the call in assay [1], in assay [2], in [3], in assay [4], in assay [5] and in assay [6] was inactive. The compound was called inactive in [7], in assay [8] and in assay [9].

For `O=c1cc(-c2ccc(O)cc2)oc2cc(O)cc(O)c12`, the compound was called inactive in assay [1], in assay [2], in assay [3], in assay [5], in assay [8] and in assay [9]. Also, the compound was classed as inactive in [10]. Besides, the results for the AC50 in assay [4], in assay [6] and in assay [7] were 10.1 µM (active), 1.18 µM (active) and 17.5 µM (active), respectively.

As for `CC/C=C\C#N`, the compound was called inactive in assay [1], in assay [2], in [3], in assay [4], in assay [5] and in assay [6]. In addition, the compound was classed as inactive in assay [7] and in assay [10].

In the case of `CCO[Si](CCC#N)(OCC)OCC`, the result in [1], in [2], in assay [3], in [4], in assay [5] and in [6] was inactive. Also, the compound was classed as inactive in [7], in assay [8] and in assay [10].

Consider `CC(=O)Oc1c(C)c(C)c2c(c1C)CC[C@@](C)(CCC[C@H](C)CCC[C@H](C)CCCC(C)C)O2`, for which the compound was classed as inactive in [1], in assay [2], in assay [3], in assay [4], in assay [5] and in assay [6]. Besides, the compound was classed as inactive in assay [7] and in assay [9].

Turning to `CCC(=O)OC(C)(C)C1CC=C(C)CC1` (stereo not drawn), the outcome in [1], in [2], in assay [3], in assay [4], in assay [5] and in assay [7] was inactive. Besides, the result in [8] and in [10] was inactive. The AC50 in [6] was 100 µM (active).

As to `CCCCCCCCCC(=O)OCC`, the compound was called inactive in assay [1], in assay [2], in [3], in assay [4], in [5] and in [6]. Also, the outcome in assay [7], in [8], in [9] and in [10] was inactive.

`C=C(C)C(=O)OCCN(C)C`: the result in [1], in [2], in assay [3], in [4], in [5] and in assay [6] was inactive. Also, the outcome in assay [7], in assay [9] and in [10] was inactive.

As to `C1CCCNCC1`, the call in assay [1], in [2], in assay [3], in assay [4], in assay [5] and in assay [6] was inactive. Besides, the compound was called inactive in [7], in assay [8] and in [10].

Take `NS(=O)(=O)c1cc(C(=O)O)c(NCc2ccco2)cc1Cl`: the compound was called inactive in assay [1], in assay [2], in [3], in assay [4], in assay [5] and in assay [6]. Moreover, the result in [7], in assay [9] and in assay [10] was inactive.

With `C1COCO1`, the compound was classed as inactive in assay [1], in [2], in assay [3], in assay [4], in [5] and in assay [6]. The compound was called inactive in [7], in assay [8] and in assay [10].

On to `N=C1N=C(N)c2ccccc21`, for which the result in assay [1], in [2], in [3], in assay [4], in assay [5] and in [7] was inactive. Besides, the outcome in assay [8] and in [10] was inactive. In addition, the AC50 in assay [6] is 18.1 µM (active).

For the compound `C=C(C)C(N)=O`, the compound was called inactive in assay [1], in assay [2], in assay [3], in assay [4], in assay [5] and in assay [6]. For the same compound, the result in [8], in [9] and in [10] was inactive.

For `CC(=O)CCc1ccc(O)cc1`, the compound was classed as inactive in [1], in [2], in assay [3], in assay [4], in assay [5] and in [6]. The outcome in assay [8], in assay [9] and in assay [10] was inactive.

Regarding `CCCCCCCCCCCCOCCOS(=O)(=O)O`, the compound was called inactive in assay [1], in assay [2], in assay [3], in assay [4], in [5] and in [6]. Besides, the result in assay [7], in assay [8], in assay [9] and in assay [10] was inactive.

Take `COc1ccccc1O`: the compound was classed as inactive in assay [1], in assay [2], in assay [3], in assay [4], in assay [5] and in assay [6]. Moreover, the result in assay [8], in assay [9] and in assay [10] was inactive.
